From PubChem
Hits are enriched below; roughly 1.3% of the tested compounds scored in any of these assays.
Efflux pump mplx: blocks antifungal efflux pumps in multiplex yeast assay; inhibition, % at 10 µM; hit rate 0.44% among 330,000; S. cerevisiae Candida pump triplex, Nile Red efflux; AID 485275;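 active = plate passing quality check with inhibition over a set limit, or well fluorescence over plate mean plus 4 SD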;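 also: Nile Red retained in pooled yeast measured as flow cytometry median fluorescence; 0% = buffer negative control and 100% = Enniatin B positive control; higher means more Nile Red kept so more efflux inhibition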
MEP2 TOR yeast: alters MEP2-GFP fluorescence in TOR pathway yeast screen; S. cerevisiae MEP2-GFP strain, flow cytometry GFP, 3 h; 100% = DMSO control level; GFP response vs DMSO, % at 10 µM; hit rate 0.51% among 330,000;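 active = GFP response versus DMSO above a set limit, roughly screen mean plus 3 SD, cut at about 180% in these data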;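 also: median GFP fluorescence of the barcode-gated MEP2-GFP cells per well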
LAP4 TOR yeast: modulators of TOR pathway LAP4-GFP in S. cerevisiae; S. cerevisiae LAP4-GFP multiplex, flow cytometry GFP, 3 h; median GFP as percent of DMSO wells; hit rate 0.34% among 320,000; GFP response vs DMSO, % at 10 µM;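 active = GFP response vs DMSO above a set limit, about the screen mean plus 3 SD, cut at about 150% in these data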
AGP1 TOR yeast: modulators of TOR pathway AGP1-GFP in S. cerevisiae | S. cerevisiae AGP1-GFP multiplex flow cytometry, 3 h; GFP as percent of DMSO wells | hit rate 0.02% among 320,000 | AID 2066 | GFP response vs DMSO, % at 10 µM;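 active = GFP response relative to DMSO above a set limit, near screen average plus 3 SD, cut at about 150% in these data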;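 also: median GFP channel fluorescence of the gated AGP1 strain per well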
RPL19A-GFP yeast: alters RPL19A-GFP fluorescence in TOR pathway yeast screen; S. cerevisiae RPL19A-GFP strain, flow cytometry, 3 h; active compounds read low; percent response vs DMSO, % at 10 µM; hit rate 0.3% among 330,000; AID 2025;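 active = percent response vs DMSO below 50%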;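 also: median channel GFP fluorescence of the barcoded RPL19A-GFP strain; ratio of sample median GFP to plate DMSO average so 100% = DMSO; lower means less RPL19A-GFP as with rapamycin TOR inhibition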
CIT2-GFP yeast: alters CIT2-GFP fluorescence in TOR pathway yeast screen. GFP response vs DMSO, % at 10 µM. AID 2029. hit rate 0.065% among 320,000. S. cerevisiae CIT2-GFP strain, flow cytometry, 3 h; 100 means same as DMSO wells;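 active = GFP response relative to DMSO above a set limit, near the screen mean plus 3 SD, cut at about 150% in these data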;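 also: ratio of well median GFP fluorescence to mean of DMSO wells on the plate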
Cmpd fluor yeast: compound fluorescence in yeast efflux pump counter-screen; shares compounds with Efflux pump mplx; S. cerevisiae AD/pABC3, flow cytometry; fluorescence ratio to DMSO, % at 10 µM; hit rate 4% among 1,700;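 active = fluorescence ratio to DMSO above its plate's cutoff, the plate mean ratio plus 5 SD, cut at about 210% in these data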;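 also: unstained yeast with no Nile Red so the signal is compound autofluorescence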
CaMdr1 efflux inh: inhibitors of Candida albicans Mdr1 efflux pump; shares compounds with Efflux pump mplx; S. cerevisiae AD/CaMDR1, Nile Red efflux, flow cytometry; inhibition, % at 10 µM; hit rate 1% among 1,700; AID 588518; in the data active = inhibition above about 26%;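 also: 0% = DMSO vehicle and 100% = reference inhibitor; higher means more Nile Red retained so more efflux inhibition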
Cdr2 pump inh: blocks the Candida albicans Cdr2 efflux pump in yeast | shares compounds with Efflux pump mplx | S. cerevisiae AD/CaCDR2, Nile Red retention, flow cytometry | Nile Red retention ratio vs DMSO, % at 10 µM | hit rate 4% among 1,700; in the data active = Nile Red retention ratio vs DMSO above about 190%;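 also: higher ratio means more blocking of Cdr2 efflux of the dye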
Cdr1 pump inh: Candida Cdr1 efflux pump inhibition; S. cerevisiae AD/CaCDR1, Nile Red efflux, flow cytometry; hit rate 1% among 1,700; AID 588522; shares compounds with Efflux pump mplx; inhibition, % at 10 µM;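 active = inhibition above the screen-wide mean plus twice its standard deviation, cut at about 32% in these data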
* = called active by the depositor.

How did CN(CC(=O)Nc1ccc(Cl)c(C(F)(F)F)c1)C(=O)c1cnccn1 do in these assays?
Efflux pump mplx: 0; MEP2 TOR yeast: 97; LAP4 TOR yeast: 93; AGP1 TOR yeast: 96; RPL19A-GFP yeast: 96; CIT2-GFP yeast: 98

What do the screens show for `COc1ccc(NC(=O)CSc2nc3c(c(=O)n2-c2ccccc2OC)SCC3)cc1`?
Efflux pump mplx: 1.1*; MEP2 TOR yeast: 99; LAP4 TOR yeast: 93; AGP1 TOR yeast: 95; RPL19A-GFP yeast: 96; CIT2-GFP yeast: 93; Cmpd fluor yeast: 79; CaMdr1 efflux inh: 0; Cdr2 pump inh: 93; Cdr1 pump inh: 0

Results for CC1CC(=O)Nc2ccccc2N1C(=O)COc1ccc2ccccc2c1 (configuration not stated) ?
Efflux pump mplx: 0; MEP2 TOR yeast: 100; LAP4 TOR yeast: 90; AGP1 TOR yeast: 98; RPL19A-GFP yeast: 93; CIT2-GFP yeast: 100

Results for S=C(Nc1ccc(Cl)cc1Cl)N1CCCCC1 ?
Efflux pump mplx: 16*; MEP2 TOR yeast: 90; LAP4 TOR yeast: 102; AGP1 TOR yeast: 96; RPL19A-GFP yeast: 98; CIT2-GFP yeast: 96; Cmpd fluor yeast: 98; CaMdr1 efflux inh: 0; Cdr2 pump inh: 112; Cdr1 pump inh: 0

What do the screens show for `Oc1ccc(Br)cc1C=Nc1ccc2c3c(cccc13)CC2`?
Efflux pump mplx: 3.1*; MEP2 TOR yeast: 93; LAP4 TOR yeast: 105; AGP1 TOR yeast: 97; RPL19A-GFP yeast: 111; CIT2-GFP yeast: 97; Cmpd fluor yeast: 102; CaMdr1 efflux inh: 0; Cdr2 pump inh: 116; Cdr1 pump inh: 0

What do the screens show for `CC(=O)Nc1ccc(S(=O)(=O)N2CCN=C2SCc2ccc(F)cc2)cc1`?
Efflux pump mplx: 1.4*; MEP2 TOR yeast: 106; LAP4 TOR yeast: 95; AGP1 TOR yeast: 107; RPL19A-GFP yeast: 102; CIT2-GFP yeast: 114; Cmpd fluor yeast: 89; CaMdr1 efflux inh: 0; Cdr2 pump inh: 91; Cdr1 pump inh: 0

Results for CSc1nc(C)c(Cc2ccccc2)c(=O)[nH]1 ?
Efflux pump mplx: 0; MEP2 TOR yeast: 108; LAP4 TOR yeast: 111; AGP1 TOR yeast: 106; RPL19A-GFP yeast: 98; CIT2-GFP yeast: 102

How did CC(C)c1ccc(/C=c2\sc3nc(-c4ccncc4)nn3c2=O)cc1 do in these assays?
Efflux pump mplx: 0; MEP2 TOR yeast: 97; LAP4 TOR yeast: 97; AGP1 TOR yeast: 94; RPL19A-GFP yeast: 95; CIT2-GFP yeast: 95; Cmpd fluor yeast: 105; CaMdr1 efflux inh: 0; Cdr2 pump inh: 108; Cdr1 pump inh: 0

Results for COc1ccccc1CNC(=O)CNC(=O)c1ccc(Br)o1 ?
Efflux pump mplx: 1; MEP2 TOR yeast: 100; LAP4 TOR yeast: 100; AGP1 TOR yeast: 105; RPL19A-GFP yeast: 103; CIT2-GFP yeast: 95

How did COc1cccc(NC(=O)c2sc3nc(N4CCOCC4)c4c(c3c2N)CCCC4)c1 do in these assays?
Efflux pump mplx: 0; MEP2 TOR yeast: 95; LAP4 TOR yeast: 104; AGP1 TOR yeast: 104; RPL19A-GFP yeast: 93; CIT2-GFP yeast: 99

What do the screens show for `O=C(CSc1ccccc1F)Nc1ccc(N2CCOCC2)cc1`?
Efflux pump mplx: 0.8*; MEP2 TOR yeast: 96; LAP4 TOR yeast: 98; AGP1 TOR yeast: 101; RPL19A-GFP yeast: 98; CIT2-GFP yeast: 95; Cmpd fluor yeast: 117; CaMdr1 efflux inh: 1; Cdr2 pump inh: 112; Cdr1 pump inh: 0

How did COc1cc(/C=C(\C#N)c2nc3ccccc3n2C)cc(OC)c1O do in these assays?
Efflux pump mplx: 1.0*; MEP2 TOR yeast: 101; LAP4 TOR yeast: 95; AGP1 TOR yeast: 102; RPL19A-GFP yeast: 97; CIT2-GFP yeast: 105; Cmpd fluor yeast: 100; CaMdr1 efflux inh: 0; Cdr2 pump inh: 108; Cdr1 pump inh: 0

Results for COC(=O)c1cn(C(=O)c2ccc(F)cc2)c2ccccc12 ?
Efflux pump mplx: 0; MEP2 TOR yeast: 105; LAP4 TOR yeast: 88; AGP1 TOR yeast: 96; RPL19A-GFP yeast: 105; CIT2-GFP yeast: 104

What do the screens show for `Cc1ccc(C(=O)N2CCN(c3ccc(NC(=O)CSc4ccc(Cl)cc4)cc3)CC2)cc1`?
Efflux pump mplx: 8.0*; MEP2 TOR yeast: 104; LAP4 TOR yeast: 95; AGP1 TOR yeast: 99; RPL19A-GFP yeast: 104; CIT2-GFP yeast: 108; Cmpd fluor yeast: 105; CaMdr1 efflux inh: 0; Cdr2 pump inh: 110; Cdr1 pump inh: 0

Results for O=C(N=C1SC2CS(=O)(=O)CC2N1Cc1ccccc1Cl)C1CCCO1 (configuration not stated) ?
Efflux pump mplx: 0; MEP2 TOR yeast: 94; LAP4 TOR yeast: 94; AGP1 TOR yeast: 102; RPL19A-GFP yeast: 97; CIT2-GFP yeast: 101

Results for Cc1ccc(Nc2nc(Oc3ccc(OCc4ccccc4)nn3)nc(N3CCOCC3)n2)cc1 ?
Efflux pump mplx: 0.7*; MEP2 TOR yeast: 98; LAP4 TOR yeast: 100; RPL19A-GFP yeast: 96; CIT2-GFP yeast: 102; Cmpd fluor yeast: 108; CaMdr1 efflux inh: 0; Cdr2 pump inh: 110; Cdr1 pump inh: 0

Results for Cc1cc(C)c(S(=O)(=O)Nc2ccc(O)c(Sc3ncn[nH]3)c2)cc1C ?
Efflux pump mplx: 0; MEP2 TOR yeast: 96; LAP4 TOR yeast: 102; AGP1 TOR yeast: 97; RPL19A-GFP yeast: 97; CIT2-GFP yeast: 98; Cmpd fluor yeast: 92; CaMdr1 efflux inh: 0; Cdr2 pump inh: 91; Cdr1 pump inh: 0

Results for CC1CCCCC12NC(=O)N(CC(=O)NC1CCCc3ccccc31)C2=O (configuration not stated) ?
Efflux pump mplx: 0.9*; MEP2 TOR yeast: 106; LAP4 TOR yeast: 102; AGP1 TOR yeast: 105; RPL19A-GFP yeast: 113; CIT2-GFP yeast: 106; Cmpd fluor yeast: 99; CaMdr1 efflux inh: 0; Cdr2 pump inh: 101; Cdr1 pump inh: 0

What do the screens show for `CCOc1ccc(NC(=O)C2CCCN2S(=O)(=O)c2ccc3c(c2)C(C)(C)C(=O)N3C)cc1` (configuration not stated)?
Efflux pump mplx: 0; MEP2 TOR yeast: 108; LAP4 TOR yeast: 104; AGP1 TOR yeast: 107; RPL19A-GFP yeast: 102; CIT2-GFP yeast: 104

How did CN(C)c1ccc(/C=C/C=C2/SC(=S)N(c3ccccc3)C2=O)cc1 do in these assays?
Efflux pump mplx: 2.4*; MEP2 TOR yeast: 114; LAP4 TOR yeast: 100; AGP1 TOR yeast: 98; RPL19A-GFP yeast: 98; CIT2-GFP yeast: 106; Cmpd fluor yeast: active; CaMdr1 efflux inh: 1; Cdr2 pump inh: 547*; Cdr1 pump inh: 1
